# Test results reported in publication PMC7862700, “An all-to-all approach to the identification of sequence-specific readers for epigenetic DNA modifications on cytosine”.
# Assays:
# Test in all cases: DAPPL (digital affinity profiling via proximity ligation, sequencing); 10 mM Tris-HCl pH 7.5, 50 mM NaCl, 1 mM DTT, 4% glycerol, room temperature, 30 min; GST-TFs on glutathione beads, 16-mer random dsDNA library, 0.1% formaldehyde crosslink after washing; high values mean tight binding
# FEV = molecular target: T1, FEV (Homo sapiens, UniProt Q99581 1-238); settings: protein: recombinant; tags: N-terminal GST; dsDNA, one strand shown
# T1 sequence: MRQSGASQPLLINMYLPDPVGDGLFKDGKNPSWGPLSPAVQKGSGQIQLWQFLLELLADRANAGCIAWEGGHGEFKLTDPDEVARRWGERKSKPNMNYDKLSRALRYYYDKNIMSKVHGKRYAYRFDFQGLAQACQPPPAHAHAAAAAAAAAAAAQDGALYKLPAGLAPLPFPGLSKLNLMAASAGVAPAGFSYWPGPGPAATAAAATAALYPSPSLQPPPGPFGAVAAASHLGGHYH
# Summary of the method: (§1)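 A tag-only sample was pooled with DNA-barcoded human transcription factors that had been expressed in yeast as GST fusions and captured on glutathione beads. The pools were incubated for 30 min at room temperature with 200 nmole of a random double-stranded 16-mer DNA library in Tris/NaCl/DTT/glycerol buffer, then washed, crosslinked with 0.1% formaldehyde, proximity-ligated (BsaI/T4 ligase, 1 h, 37 °C), PCR-amplified and sequenced on an Illumina NextSeq500. Binding signal is each hexamer's read frequency for a factor divided by its frequency for the tag-only sample.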
# ETV5 = ETV5 (Homo sapiens, UniProt P41161 1-510); settings: protein: recombinant; tags: N-terminal GST; dsDNA, one strand shown
# Summary of the method: as §1
# HSF1 = HSF1 (Homo sapiens, UniProt Q00613 1-529); settings: protein: recombinant; tags: N-terminal GST; chain copies: 3; dsDNA, one strand shown
# Summary of the method: as §1
# SPIC = molecular target: T2, SPIC (Homo sapiens, UniProt Q8N5J4 1-248); settings: protein: recombinant; tags: N-terminal GST; dsDNA, one strand shown
# T2 sequence: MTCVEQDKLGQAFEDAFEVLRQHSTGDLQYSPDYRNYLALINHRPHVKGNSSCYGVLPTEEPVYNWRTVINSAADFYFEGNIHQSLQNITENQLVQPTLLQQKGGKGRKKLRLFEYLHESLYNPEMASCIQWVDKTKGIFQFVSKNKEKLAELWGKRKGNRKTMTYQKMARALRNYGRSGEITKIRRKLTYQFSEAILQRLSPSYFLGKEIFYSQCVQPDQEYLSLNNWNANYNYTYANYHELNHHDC
# Summary of the method: as §1
# ELF4 = ELF4 (Homo sapiens, UniProt Q99607 1-663); settings: protein: recombinant; tags: N-terminal GST; dsDNA, one strand shown
# Summary of the method: as §1
# ELK4 = molecular target: T3, ELK4 (Homo sapiens, UniProt P28324-2 1-405); settings: protein: recombinant; tags: N-terminal GST; dsDNA, one strand shown
# T3 sequence: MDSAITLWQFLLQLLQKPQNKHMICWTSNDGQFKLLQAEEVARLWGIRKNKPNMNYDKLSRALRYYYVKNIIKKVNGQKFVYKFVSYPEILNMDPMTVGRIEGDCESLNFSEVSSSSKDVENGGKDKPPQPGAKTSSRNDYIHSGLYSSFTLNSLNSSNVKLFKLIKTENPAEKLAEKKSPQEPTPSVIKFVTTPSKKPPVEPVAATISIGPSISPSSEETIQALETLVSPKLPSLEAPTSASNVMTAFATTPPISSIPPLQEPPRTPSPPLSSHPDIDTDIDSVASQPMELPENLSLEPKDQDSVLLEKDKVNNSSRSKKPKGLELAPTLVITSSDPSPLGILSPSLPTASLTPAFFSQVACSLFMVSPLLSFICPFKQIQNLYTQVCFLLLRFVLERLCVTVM
# Summary of the method: as §1
# ETV2 = molecular target: T4, ETV2 (Homo sapiens, UniProt O00321 1-342); settings: protein: recombinant; tags: N-terminal GST; dsDNA, one strand shown
# T4 sequence: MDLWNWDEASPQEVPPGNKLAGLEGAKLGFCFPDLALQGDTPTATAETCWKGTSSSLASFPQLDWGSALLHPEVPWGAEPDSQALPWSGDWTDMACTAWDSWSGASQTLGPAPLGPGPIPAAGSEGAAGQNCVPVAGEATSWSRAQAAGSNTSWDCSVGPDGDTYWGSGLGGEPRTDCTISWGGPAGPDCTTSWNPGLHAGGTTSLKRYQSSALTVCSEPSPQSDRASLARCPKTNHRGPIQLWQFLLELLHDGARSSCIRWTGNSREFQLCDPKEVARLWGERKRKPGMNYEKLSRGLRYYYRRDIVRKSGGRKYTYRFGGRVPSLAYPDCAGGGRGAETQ
# Summary of the method: as §1
# ELF3 = molecular target: T5, ELF3 (Homo sapiens, UniProt P78545 1-371); settings: protein: recombinant; tags: N-terminal GST; dsDNA, one strand shown
# T5 sequence: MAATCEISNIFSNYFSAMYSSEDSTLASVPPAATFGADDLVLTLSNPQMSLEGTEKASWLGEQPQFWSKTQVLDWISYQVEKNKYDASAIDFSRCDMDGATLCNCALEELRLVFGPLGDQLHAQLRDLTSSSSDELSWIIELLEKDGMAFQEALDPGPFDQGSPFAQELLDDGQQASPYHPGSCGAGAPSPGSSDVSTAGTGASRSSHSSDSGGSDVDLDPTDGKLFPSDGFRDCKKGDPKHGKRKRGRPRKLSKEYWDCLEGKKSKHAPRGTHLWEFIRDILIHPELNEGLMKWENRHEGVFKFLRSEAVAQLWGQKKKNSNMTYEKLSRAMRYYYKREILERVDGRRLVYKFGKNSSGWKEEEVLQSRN
# Summary of the method: as §1
# CRX = CRX (Homo sapiens, UniProt O43186 1-299); settings: protein: recombinant; tags: N-terminal GST; dsDNA, one strand shown
# Summary of the method: as §1
# ETV1 = ETV1 (Homo sapiens, UniProt P50549 1-477); settings: protein: recombinant; tags: N-terminal GST; dsDNA, one strand shown
# Summary of the method: as §1
# ERF = molecular target: T6, ERF (Homo sapiens, UniProt P50548 1-548); settings: protein: recombinant; tags: N-terminal GST; dsDNA, one strand shown
# T6 sequence: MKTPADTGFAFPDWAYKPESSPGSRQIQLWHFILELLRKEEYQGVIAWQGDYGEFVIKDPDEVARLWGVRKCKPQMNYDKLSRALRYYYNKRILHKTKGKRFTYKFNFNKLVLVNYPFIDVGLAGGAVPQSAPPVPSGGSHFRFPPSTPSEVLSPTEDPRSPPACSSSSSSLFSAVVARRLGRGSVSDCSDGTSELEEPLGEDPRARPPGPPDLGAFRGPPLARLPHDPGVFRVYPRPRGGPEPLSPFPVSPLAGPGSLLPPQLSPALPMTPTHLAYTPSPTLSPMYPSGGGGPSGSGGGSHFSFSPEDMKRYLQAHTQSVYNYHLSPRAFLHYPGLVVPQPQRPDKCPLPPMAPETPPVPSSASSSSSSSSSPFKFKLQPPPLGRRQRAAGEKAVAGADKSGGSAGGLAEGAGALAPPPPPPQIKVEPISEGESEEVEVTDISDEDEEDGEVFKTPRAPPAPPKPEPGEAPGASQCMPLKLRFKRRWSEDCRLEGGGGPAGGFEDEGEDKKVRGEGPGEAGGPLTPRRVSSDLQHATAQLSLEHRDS
# Summary of the method: as §1
# ETV3L = molecular target: T7, ETV3L (Homo sapiens, UniProt Q6ZN32 1-361); settings: protein: recombinant; tags: N-terminal GST; dsDNA, one strand shown
# T7 sequence: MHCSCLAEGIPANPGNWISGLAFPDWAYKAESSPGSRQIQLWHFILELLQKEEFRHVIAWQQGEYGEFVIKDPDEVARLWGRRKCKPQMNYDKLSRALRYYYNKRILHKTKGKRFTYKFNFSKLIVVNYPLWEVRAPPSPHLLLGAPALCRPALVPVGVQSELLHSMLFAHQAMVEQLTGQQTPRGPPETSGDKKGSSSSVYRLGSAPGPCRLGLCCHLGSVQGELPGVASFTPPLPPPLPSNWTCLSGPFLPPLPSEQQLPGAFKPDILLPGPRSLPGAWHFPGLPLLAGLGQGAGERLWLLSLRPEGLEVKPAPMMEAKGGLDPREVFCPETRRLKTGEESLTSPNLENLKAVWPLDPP
# Summary of the method: as §1
# ETS2 = molecular target: T8, ETS2 (Homo sapiens, UniProt P15036 1-469); settings: protein: recombinant; tags: N-terminal GST; dsDNA, one strand shown
# T8 sequence: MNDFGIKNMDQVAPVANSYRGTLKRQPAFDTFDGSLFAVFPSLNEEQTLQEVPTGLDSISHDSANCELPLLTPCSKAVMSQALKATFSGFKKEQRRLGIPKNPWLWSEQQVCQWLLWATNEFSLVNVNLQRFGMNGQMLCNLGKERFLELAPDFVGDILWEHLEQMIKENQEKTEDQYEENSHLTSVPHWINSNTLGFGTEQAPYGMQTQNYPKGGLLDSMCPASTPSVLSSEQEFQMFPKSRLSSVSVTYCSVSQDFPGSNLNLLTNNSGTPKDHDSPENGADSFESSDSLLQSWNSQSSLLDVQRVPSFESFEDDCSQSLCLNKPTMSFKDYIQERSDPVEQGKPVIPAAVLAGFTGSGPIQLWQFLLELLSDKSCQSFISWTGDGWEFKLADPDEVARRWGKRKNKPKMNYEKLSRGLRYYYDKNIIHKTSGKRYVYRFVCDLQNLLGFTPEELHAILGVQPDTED
# Summary of the method: as §1
# SPDEF = molecular target: T9, SPDEF (Homo sapiens, UniProt O95238 1-335); settings: protein: recombinant; tags: N-terminal GST; dsDNA, one strand shown
# T9 sequence: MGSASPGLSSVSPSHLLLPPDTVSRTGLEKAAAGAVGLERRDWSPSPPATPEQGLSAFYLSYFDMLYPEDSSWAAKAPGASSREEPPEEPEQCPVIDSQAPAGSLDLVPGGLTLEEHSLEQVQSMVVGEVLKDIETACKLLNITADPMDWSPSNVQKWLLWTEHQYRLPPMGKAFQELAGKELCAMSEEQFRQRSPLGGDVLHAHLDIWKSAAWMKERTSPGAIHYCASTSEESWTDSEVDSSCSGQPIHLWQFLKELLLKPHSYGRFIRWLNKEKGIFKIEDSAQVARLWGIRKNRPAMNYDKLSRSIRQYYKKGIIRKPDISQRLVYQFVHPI
# Summary of the method: as §1
# ETV7 = molecular target: T10, ETV7 (Homo sapiens, UniProt Q9Y603 1-341); settings: protein: recombinant; tags: N-terminal GST; dsDNA, one strand shown
# T10 sequence: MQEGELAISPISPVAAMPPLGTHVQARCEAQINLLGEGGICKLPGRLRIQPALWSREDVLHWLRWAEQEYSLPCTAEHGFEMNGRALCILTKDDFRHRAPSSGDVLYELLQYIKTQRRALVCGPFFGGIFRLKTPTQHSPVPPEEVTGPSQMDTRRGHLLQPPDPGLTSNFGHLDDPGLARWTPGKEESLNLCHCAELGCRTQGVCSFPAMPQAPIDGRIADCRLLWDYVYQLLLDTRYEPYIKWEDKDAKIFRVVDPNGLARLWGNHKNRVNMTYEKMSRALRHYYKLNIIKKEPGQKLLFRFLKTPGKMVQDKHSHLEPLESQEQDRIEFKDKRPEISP
# Summary of the method: as §1
# ELF5 = molecular target: T11, ELF5 (Homo sapiens, UniProt Q9UKW6-2 1-255); settings: protein: recombinant; tags: N-terminal GST; dsDNA, one strand shown
# T11 sequence: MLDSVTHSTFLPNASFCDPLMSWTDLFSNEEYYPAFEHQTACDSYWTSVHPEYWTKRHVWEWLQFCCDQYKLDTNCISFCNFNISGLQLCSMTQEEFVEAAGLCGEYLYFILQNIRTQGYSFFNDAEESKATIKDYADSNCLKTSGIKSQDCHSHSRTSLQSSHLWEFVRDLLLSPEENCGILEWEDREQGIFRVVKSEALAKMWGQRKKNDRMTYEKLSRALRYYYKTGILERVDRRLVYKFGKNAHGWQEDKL
# Summary of the method: as §1
# ETV3 = molecular target: T12, ETV3 (Homo sapiens, UniProt P41162-2 1-143); settings: protein: recombinant; tags: N-terminal GST; dsDNA, one strand shown
# T12 sequence: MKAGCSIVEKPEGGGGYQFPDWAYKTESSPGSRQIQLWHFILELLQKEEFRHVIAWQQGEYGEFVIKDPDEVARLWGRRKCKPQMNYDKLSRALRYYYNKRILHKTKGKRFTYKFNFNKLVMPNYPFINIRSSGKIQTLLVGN
# Summary of the method: as §1
# ETV6 = ETV6 (Homo sapiens, UniProt P41212 1-452); settings: protein: recombinant; tags: N-terminal GST; dsDNA, one strand shown
# Summary of the method: as §1
# Chain of ETV6 (P41212 whole entry): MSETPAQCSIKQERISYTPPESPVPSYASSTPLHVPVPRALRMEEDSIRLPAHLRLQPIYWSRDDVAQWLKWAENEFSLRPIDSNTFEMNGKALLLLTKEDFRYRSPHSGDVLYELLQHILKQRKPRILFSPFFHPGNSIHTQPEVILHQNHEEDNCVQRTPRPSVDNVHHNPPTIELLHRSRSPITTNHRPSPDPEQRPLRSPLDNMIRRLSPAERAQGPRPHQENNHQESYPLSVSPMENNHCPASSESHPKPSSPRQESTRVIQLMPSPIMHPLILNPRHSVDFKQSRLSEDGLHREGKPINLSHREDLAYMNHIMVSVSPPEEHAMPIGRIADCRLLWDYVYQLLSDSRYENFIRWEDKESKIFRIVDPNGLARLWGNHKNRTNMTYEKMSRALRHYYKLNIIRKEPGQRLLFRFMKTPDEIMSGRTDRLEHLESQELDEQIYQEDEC
# Chain of ETV1 (P50549 whole entry): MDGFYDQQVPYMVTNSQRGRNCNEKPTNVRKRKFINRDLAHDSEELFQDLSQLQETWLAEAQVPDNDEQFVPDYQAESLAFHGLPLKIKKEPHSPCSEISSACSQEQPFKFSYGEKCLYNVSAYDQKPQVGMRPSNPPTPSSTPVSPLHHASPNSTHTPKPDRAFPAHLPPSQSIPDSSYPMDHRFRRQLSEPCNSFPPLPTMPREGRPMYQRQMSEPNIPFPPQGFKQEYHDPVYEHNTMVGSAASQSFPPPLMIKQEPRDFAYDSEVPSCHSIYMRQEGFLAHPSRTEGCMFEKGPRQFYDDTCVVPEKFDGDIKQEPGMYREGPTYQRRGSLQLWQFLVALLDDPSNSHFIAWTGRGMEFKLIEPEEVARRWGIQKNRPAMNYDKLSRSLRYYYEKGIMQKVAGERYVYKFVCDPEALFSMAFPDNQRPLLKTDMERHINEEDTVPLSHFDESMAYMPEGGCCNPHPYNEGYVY
# Chain of ETV5 (P41161 whole entry): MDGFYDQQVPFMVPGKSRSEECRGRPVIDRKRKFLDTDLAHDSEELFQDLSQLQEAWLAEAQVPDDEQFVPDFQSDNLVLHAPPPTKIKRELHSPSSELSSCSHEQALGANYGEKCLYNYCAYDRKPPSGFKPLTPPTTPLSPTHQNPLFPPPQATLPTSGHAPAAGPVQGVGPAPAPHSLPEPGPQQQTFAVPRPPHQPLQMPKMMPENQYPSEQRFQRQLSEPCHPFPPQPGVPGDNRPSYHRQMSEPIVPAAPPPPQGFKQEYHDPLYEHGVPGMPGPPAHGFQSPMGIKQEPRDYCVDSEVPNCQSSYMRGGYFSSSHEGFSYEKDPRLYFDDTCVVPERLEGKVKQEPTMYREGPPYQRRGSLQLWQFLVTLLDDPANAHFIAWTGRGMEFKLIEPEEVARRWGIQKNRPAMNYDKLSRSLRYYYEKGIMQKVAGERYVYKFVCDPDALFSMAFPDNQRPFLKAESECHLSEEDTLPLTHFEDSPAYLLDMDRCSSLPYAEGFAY
# Chain of CRX (O43186 whole entry): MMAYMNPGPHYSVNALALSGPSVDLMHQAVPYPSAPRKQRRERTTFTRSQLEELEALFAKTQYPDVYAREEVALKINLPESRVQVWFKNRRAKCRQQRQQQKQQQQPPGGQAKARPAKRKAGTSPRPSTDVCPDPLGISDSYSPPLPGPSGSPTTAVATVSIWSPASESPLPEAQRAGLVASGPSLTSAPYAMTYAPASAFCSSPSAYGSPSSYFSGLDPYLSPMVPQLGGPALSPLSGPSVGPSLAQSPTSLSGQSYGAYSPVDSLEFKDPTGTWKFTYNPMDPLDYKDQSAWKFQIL
# Chain of HSF1 (Q00613 whole entry): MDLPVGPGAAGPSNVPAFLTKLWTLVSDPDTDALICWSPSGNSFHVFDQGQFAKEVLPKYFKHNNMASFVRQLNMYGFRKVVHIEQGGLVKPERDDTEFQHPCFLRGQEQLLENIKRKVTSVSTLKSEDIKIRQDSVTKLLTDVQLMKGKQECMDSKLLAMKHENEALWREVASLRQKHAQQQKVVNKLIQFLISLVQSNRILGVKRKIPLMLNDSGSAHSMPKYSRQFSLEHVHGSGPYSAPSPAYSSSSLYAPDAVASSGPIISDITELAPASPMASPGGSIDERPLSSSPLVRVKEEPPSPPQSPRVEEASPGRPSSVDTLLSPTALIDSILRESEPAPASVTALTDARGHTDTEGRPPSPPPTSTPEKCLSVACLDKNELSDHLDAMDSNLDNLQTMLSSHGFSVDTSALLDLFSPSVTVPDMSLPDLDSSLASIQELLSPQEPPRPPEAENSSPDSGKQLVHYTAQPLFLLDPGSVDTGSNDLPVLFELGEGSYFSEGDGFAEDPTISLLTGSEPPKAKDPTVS
# Chain of ELF4 (Q99607 whole entry): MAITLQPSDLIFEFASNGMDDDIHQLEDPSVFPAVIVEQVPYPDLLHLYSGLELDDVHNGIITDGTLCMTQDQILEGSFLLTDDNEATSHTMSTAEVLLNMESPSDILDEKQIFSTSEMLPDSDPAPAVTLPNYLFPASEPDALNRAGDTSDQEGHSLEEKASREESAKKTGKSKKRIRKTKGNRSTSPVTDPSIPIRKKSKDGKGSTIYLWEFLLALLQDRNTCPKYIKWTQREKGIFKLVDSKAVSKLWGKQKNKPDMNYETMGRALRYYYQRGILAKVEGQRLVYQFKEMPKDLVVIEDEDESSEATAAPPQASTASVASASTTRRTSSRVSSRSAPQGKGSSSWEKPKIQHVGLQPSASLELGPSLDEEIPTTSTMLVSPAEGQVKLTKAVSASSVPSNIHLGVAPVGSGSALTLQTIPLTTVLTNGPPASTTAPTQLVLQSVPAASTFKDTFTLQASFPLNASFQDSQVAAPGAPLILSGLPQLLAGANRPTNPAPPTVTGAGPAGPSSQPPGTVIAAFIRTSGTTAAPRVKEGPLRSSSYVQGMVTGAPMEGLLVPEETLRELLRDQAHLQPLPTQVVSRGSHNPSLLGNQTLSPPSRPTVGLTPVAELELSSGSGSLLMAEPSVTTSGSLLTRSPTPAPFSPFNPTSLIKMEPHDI
sequence,measurement,setting,value
ATTTTC,binding signal,FEV,"1.35 fold enrichment (6-mer frequency, TF over GST control)"
same,binding signal,ETV5,"1.44 fold enrichment (6-mer frequency, TF over GST control)"
same,binding signal,HSF1,"2.04 fold enrichment (6-mer frequency, TF over GST control)"
same,binding signal,SPIC,"1.44 fold enrichment (6-mer frequency, TF over GST control)"
same,binding signal,ELF4,"1.64 fold enrichment (6-mer frequency, TF over GST control)"
same,binding signal,ELK4,"1.5 fold enrichment (6-mer frequency, TF over GST control)"
same,binding signal,ETV2,"1.63 fold enrichment (6-mer frequency, TF over GST control)"
same,binding signal,ELF3,"1.48 fold enrichment (6-mer frequency, TF over GST control)"
same,binding signal,CRX,"1.67 fold enrichment (6-mer frequency, TF over GST control)"
same,binding signal,ETV1,"1.4 fold enrichment (6-mer frequency, TF over GST control)"
same,binding signal,ERF,"1.38 fold enrichment (6-mer frequency, TF over GST control)"
same,binding signal,ETV3L,"1.42 fold enrichment (6-mer frequency, TF over GST control)"
same,binding signal,ETS2,"1.43 fold enrichment (6-mer frequency, TF over GST control)"
same,binding signal,SPDEF,"1.34 fold enrichment (6-mer frequency, TF over GST control)"
same,binding signal,ETV7,"1.39 fold enrichment (6-mer frequency, TF over GST control)"
same,binding signal,ELF5,"1.61 fold enrichment (6-mer frequency, TF over GST control)"
same,binding signal,ETV3,"1.42 fold enrichment (6-mer frequency, TF over GST control)"
same,binding signal,ETV6,"1.43 fold enrichment (6-mer frequency, TF over GST control)"
